PubChem BioAssay (Tox21)
Inconclusive results are not listed. The source made the active and inactive calls. Calls come from the whole dose curve; as a rule, active = well fitted curve in the direction sought with a large enough effect in the repeat runs; inconclusive = weak or mixed curves; inactive = no such curve, though single readings can be large; an effect the other way counts as inactive or inconclusive.

Assays:
[1] = qHTS RealTime-Glo MT Cell Viability Assay in HEK293 cells - 32 hour (AID 1224868); note: top concentration of the series differs between compounds; nearly all actives have a fitted effect of over 50% in size
Method in brief: (§1)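 Luminescence generated by NanoLuc from substrate produced by living HEK293 cells served as the viability signal. Each value reflects the reading at its stated time point during continuous 40 h compound exposure at 37 C.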

[2] = A CellTox Green Cytotoxicity Assay to monitor cytotoxicity in HEK293 cells - 0 hour (AID 1224869); note: nearly all actives have a fitted effect of over 50% in size
Method in brief: (§2)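 Real-time, in one plate: 600 HEK293 cells/well with dead-cell DNA dye, pinned compound after 5 h, 37 C incubation over 40 h; viable cells give no appreciable fluorescence.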

[3] = qHTS RealTime-Glo MT Cell Viability Assay in HepG2 cells - 40 hour (AID 1224870); note: nearly all actives have a fitted effect of over 50% in size
Method in brief: (§3)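 Real-time viability: cells seeded at 600 per well together with NanoLuc and cell-permeant prosubstrate, compounds added after 5 h incubation. Luminescence tracked at 0, 8, 16, 24, 32 and 40 h of exposure.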

[4] = A CellTox Green Cytotoxicity Assay to monitor cytotoxicity in HEK293 cells - 40 hour (AID 1224871); note: nearly all actives have a fitted effect of over 45% in size
Method in brief: as §2

[5] = qHTS RealTime-Glo MT Cell Viability Assay in HEK293 cells - 16 hour (AID 1224872); note: top concentration of the series differs between compounds; nearly all actives have a fitted effect of over 50% in size
Method in brief: as §1

[6] = qHTS RealTime-Glo MT Cell Viability Assay in HepG2 cells - 8 hour (AID 1224873); note: nearly all actives have a fitted effect of over 55% in size
Method in brief: as §3

[7] = qHTS RealTime-Glo MT Cell Viability Assay in HEK293 cells - 40 hour (AID 1224874); details: RealTime-Glo luminescence, active compounds read low; note: nearly all actives have a fitted effect of over 50% in size
Method in brief: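 Kinetic, non-lysing viability readout. Seed HEK293 (600/well) with reagent, incubate 5 h at 37 C/5% CO2, pin 23 nL compound in DMSO, incubate at 37 C, read luminescence at 0, 8, 16, 24, 32, 40 h.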

[8] = qHTS RealTime-Glo MT Cell Viability Assay in HepG2 cells - 32 hour (AID 1224877); note: nearly all actives have a fitted effect of over 55% in size
Method in brief: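 Tox21 10K library screened in qHTS format on HepG2 cells carrying RealTime-Glo reagents. Compounds were added after a 5 h preincubation, and the luminescent signal from continuous culture was measured repeatedly during 40 h treatment.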

[9] = A CellTox Green Cytotoxicity Assay to monitor cytotoxicity in HepG2 cells - 16 hour (AID 1224876); note: nearly all actives have a fitted effect of over 45% in size
Method in brief: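 Cytotoxicity was tracked as dead-cell DNA fluorescence in HepG2 cells treated with test compounds at 37 C; each time-point value comes from one kinetic series spanning 0, 8, 16, 24, 32 and 40 h.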

[10] = A CellTox Green Cytotoxicity Assay to monitor cytotoxicity in HEK293 cells - 24 hour (AID 1224875); note: series mostly up to about 77 µM; nearly all actives have a fitted effect of over 45% in size
Method in brief: as §2
% is set by controls: 0 for no effect and ±100 for the full control effect.

O=C1CC2(CCCC2)CC(=O)N1CCNCC1COc2ccccc2O1 (stereo not drawn)
inactive: outcome [1] | outcome [2] | outcome [3] | Potency [4] | outcome [5] | outcome [6] | max response [7] -2.45% | outcome [8]

COc1ccccc1N1CCN(CC(O)COc2cc(OC)c(OC)c(OC)c2)CC1 (stereo not drawn)
inactive: outcome [1] | outcome [2] | outcome [3] | Potency [4] | outcome [5] | outcome [6] | max response [7] 4.13% | Potency [9] | outcome [8]

N#Cc1ccccc1C#N
inactive: outcome [1] | outcome [2] | outcome [3] | Potency [4] | outcome [5] | outcome [6] | max response [7] 4.47% | Potency [10] | outcome [8]

CCCC(=O)CC
inactive: outcome [1] | outcome [2] | outcome [3] | Potency [4] | outcome [5] | outcome [6] | max response [7] 11.6% | Potency [10] | Potency [9] | outcome [8]

CCCCCCCCCCCCCCCCN(C)C
inactive: activity change, negative = cytotoxic [1] 5.99% [at 6.97 µM] | cytotoxicity [2] 1.73% [at 6.97 µM] | activity change, negative = cytotoxic [3] -1.15% [at 6.97 µM] | cytotoxicity increase [4] 4.91% [at 6.97 µM] | activity change, negative = cytotoxicity [5] 5.86% [at 6.97 µM] | viability change, negative = cytotoxic [6] 3.36% [at 6.97 µM] | max response [7] 4.91% | activity change [10] 2.54% [at 6.97 µM, active compounds read high] | activity change, negative = cytotoxic [8] -0.525% [at 6.97 µM]

Cc1ccc(NC(N)=O)cc1
inactive: outcome [1] | outcome [2] | outcome [3] | Potency [4] | outcome [5] | outcome [6] | max response [7] 11.1% | Potency [10] | outcome [8]

O=C(O)Cc1c(Cl)ccc(Cl)c1Cl
inactive: outcome [1] | outcome [2] | outcome [3] | Potency [4] | outcome [5] | outcome [6] | Potency [10] | Potency [9]

N#CC1(N)CCCCC1
inactive: outcome [1] | outcome [2] | outcome [3] | Potency [4] | outcome [5] | outcome [6] | max response [7] 6.54% | Potency [10] | outcome [8]

Cc1ccccc1OCC(=O)O
inactive: outcome [1] | outcome [2] | outcome [3] | Potency [4] | outcome [5] | outcome [6] | max response [7] 3.48% | Potency [10] | Potency [9] | outcome [8]

CC(O)C(CO)C(C)O (stereo not drawn)
inactive: outcome [1] | outcome [2] | outcome [3] | Potency [4] | outcome [5] | outcome [6] | Potency [10] | Potency [9]

CCCCCCCCCCCBr
inactive: outcome [1] | outcome [2] | outcome [3] | Potency [4] | outcome [5] | outcome [6] | max response [7] -3.54% | Potency [10] | outcome [8]

CNCCc1ccccn1
inactive: outcome [1] | outcome [2] | outcome [3] | Potency [4] | outcome [5] | outcome [6] | max response [7] -0.337% | Potency [10] | outcome [8]

C=CCCCCCCCCOC(C)=O
inactive: outcome [1] | outcome [2] | outcome [3] | Potency [4] | outcome [5] | outcome [6] | max response [7] 0.238% | Potency [10] | outcome [8]

COCc1nnc(-c2ccc[n+]([O-])c2)n1-c1c(Cl)c(Cl)cc2[nH]c(=O)c(=O)[nH]c12
inactive: outcome [1] | outcome [2] | outcome [3] | Potency [4] | outcome [5] | outcome [6] | max response [7] -6.51% | Potency [10] | Potency [9] | outcome [8]

O=C(O)CCCCCCCCCC(=O)O
inactive: outcome [1] | outcome [2] | outcome [3] | Potency [4] | outcome [5] | outcome [6] | max response [7] 0.0039% | Potency [10] | outcome [8]

C[C@@H](CN1CC(=O)NC(=O)C1)N1CC(=O)NC(=O)C1
inactive: outcome [1] | outcome [2] | outcome [3] | Potency [4] | outcome [5] | outcome [6] | max response [7] -3.41% | Potency [10] | Potency [9] | outcome [8]

C/C(Cl)=C/CCl
inactive: outcome [1] | outcome [2] | outcome [3] | Potency [4] | outcome [5] | outcome [6] | max response [7] 16% | Potency [9] | outcome [8]

C=CC(=O)OCCOCCOCC
inactive: outcome [1] | outcome [2] | outcome [3] | Potency [4] | outcome [5] | outcome [6] | max response [7] 21.6% | Potency [9] | outcome [8]

CCc1ccc(CC)cc1
inactive: outcome [1] | outcome [2] | outcome [3] | Potency [4] | outcome [5] | outcome [6] | max response [7] 4.78% | Potency [10] | Potency [9] | outcome [8]

c1coc(Cn2cccc2)c1
inactive: outcome [1] | outcome [2] | outcome [3] | Potency [4] | outcome [5] | outcome [6] | max response [7] 2.22% | outcome [8]

COc1cc(OC)cc(OC)c1
inactive: outcome [1] | outcome [2] | outcome [3] | Potency [4] | outcome [5] | outcome [6] | max response [7] 6.85% | Potency [10] | Potency [9] | outcome [8]

CCCC(C)C(O)CC (stereo not drawn)
inactive: outcome [1] | outcome [2] | outcome [3] | Potency [4] | outcome [5] | outcome [6] | max response [7] 14.3% | Potency [10] | outcome [8]

O=C(O)COc1ccc2ccccc2c1
inactive: outcome [1] | outcome [2] | outcome [3] | Potency [4] | outcome [5] | outcome [6] | max response [7] 1.62% | Potency [10] | outcome [8]

CN1C(CCl)Nc2cc(Cl)c(S(N)(=O)=O)cc2S1(=O)=O (stereo not drawn)
inactive: outcome [1] | outcome [2] | outcome [3] | Potency [4] | outcome [5] | outcome [6] | max response [7] -6.26% | Potency [10] | outcome [8]
